Columns and labels:
Assay in all cases: DAPPL (digital affinity profiling via proximity ligation, sequencing); 10 mM Tris-HCl pH 7.5, 50 mM NaCl, 1 mM DTT, 4% glycerol, room temperature, 30 min; GST-TFs on glutathione beads, 16-mer random dsDNA library, 0.1% formaldehyde crosslink after washing; high values mean tight binding
Settings in all cases: protein: recombinant; tags: N-terminal GST; dsDNA, one strand shown
FLI1 = target: T1, FLI1 (Homo sapiens, UniProt Q01543 1-452)
T1 sequence: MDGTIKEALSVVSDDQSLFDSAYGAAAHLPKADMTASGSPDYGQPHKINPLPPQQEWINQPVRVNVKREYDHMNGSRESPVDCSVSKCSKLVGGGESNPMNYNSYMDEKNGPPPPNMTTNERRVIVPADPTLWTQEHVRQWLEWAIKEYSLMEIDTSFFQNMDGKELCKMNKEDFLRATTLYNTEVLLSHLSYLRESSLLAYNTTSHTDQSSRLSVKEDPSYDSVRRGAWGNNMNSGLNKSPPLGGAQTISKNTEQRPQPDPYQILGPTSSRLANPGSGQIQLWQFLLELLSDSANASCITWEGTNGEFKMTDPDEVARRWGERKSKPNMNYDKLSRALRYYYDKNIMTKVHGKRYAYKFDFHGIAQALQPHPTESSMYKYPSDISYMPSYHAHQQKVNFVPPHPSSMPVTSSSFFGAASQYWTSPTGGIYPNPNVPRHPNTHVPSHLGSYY
Method in brief: (§1)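 In yeast, human transcription factors were expressed with a GST fusion, then pulled down on glutathione beads and given DNA barcodes. Pooled with a tag-only sample, they were exposed to 200 nmole of a 16-mer random double-stranded DNA library (Tris/NaCl/DTT/glycerol buffer, room temperature, 30 min), washed, crosslinked with 0.1% formaldehyde, proximity-ligated using BsaI/T4 ligase for 1 h at 37 °C, PCR-amplified and read on an Illumina NextSeq500. Each hexamer's frequency of reads for a factor, divided by the matching frequency for the tag-only sample, gives the binding signal.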

ELK1 = target: T2, ELK1 (Homo sapiens, UniProt P19419 1-428)
T2 sequence: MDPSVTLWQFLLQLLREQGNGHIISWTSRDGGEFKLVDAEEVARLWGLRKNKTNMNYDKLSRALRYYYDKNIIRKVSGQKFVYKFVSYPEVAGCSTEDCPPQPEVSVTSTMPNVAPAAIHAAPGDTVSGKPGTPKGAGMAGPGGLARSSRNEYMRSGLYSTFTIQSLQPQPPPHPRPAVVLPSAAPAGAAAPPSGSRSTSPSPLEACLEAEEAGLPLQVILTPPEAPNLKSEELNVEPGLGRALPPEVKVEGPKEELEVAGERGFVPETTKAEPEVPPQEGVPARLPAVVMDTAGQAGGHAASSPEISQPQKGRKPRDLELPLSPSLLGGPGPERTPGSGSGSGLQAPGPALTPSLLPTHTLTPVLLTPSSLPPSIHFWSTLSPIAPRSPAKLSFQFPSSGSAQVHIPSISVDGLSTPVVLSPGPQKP
Method in brief: as §1

ERG = target: T3, ERG (Homo sapiens, UniProt P11308 1-479)
T3 sequence: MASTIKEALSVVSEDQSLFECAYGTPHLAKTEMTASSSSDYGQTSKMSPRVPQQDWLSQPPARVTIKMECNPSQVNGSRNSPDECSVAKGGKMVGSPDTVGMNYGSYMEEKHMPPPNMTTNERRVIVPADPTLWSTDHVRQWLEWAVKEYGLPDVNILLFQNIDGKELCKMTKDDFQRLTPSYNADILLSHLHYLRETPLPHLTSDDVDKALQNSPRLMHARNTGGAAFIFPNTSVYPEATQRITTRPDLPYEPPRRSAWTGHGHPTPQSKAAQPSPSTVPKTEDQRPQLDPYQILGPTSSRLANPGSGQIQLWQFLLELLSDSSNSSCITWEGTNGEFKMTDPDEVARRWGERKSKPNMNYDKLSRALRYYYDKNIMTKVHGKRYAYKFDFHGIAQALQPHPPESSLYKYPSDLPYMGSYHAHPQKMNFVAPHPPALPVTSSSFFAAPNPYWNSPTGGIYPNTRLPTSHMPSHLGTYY
Method in brief: as §1

ELF1 = ELF1 (Homo sapiens, UniProt P32519 1-619)
ELF1, sequence (P32519 whole entry): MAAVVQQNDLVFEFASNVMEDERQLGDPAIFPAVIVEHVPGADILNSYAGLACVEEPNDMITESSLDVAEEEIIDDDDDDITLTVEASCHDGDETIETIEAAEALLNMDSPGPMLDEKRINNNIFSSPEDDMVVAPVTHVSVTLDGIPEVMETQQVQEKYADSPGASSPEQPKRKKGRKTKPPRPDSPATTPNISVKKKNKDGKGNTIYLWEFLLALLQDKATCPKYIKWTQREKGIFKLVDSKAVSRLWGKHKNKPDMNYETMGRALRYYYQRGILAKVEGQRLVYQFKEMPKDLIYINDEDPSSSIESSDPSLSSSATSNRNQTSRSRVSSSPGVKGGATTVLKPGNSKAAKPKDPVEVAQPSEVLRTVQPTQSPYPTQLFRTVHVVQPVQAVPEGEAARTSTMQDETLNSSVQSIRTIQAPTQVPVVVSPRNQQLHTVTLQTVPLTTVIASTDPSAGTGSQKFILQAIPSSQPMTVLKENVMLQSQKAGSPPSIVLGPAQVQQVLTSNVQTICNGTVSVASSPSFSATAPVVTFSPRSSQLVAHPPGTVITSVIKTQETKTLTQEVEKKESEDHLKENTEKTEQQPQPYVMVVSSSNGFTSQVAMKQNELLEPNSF
Method in brief: as §1

EHF = target: T4, EHF (Homo sapiens, UniProt Q9NZC4 1-300)
T4 sequence: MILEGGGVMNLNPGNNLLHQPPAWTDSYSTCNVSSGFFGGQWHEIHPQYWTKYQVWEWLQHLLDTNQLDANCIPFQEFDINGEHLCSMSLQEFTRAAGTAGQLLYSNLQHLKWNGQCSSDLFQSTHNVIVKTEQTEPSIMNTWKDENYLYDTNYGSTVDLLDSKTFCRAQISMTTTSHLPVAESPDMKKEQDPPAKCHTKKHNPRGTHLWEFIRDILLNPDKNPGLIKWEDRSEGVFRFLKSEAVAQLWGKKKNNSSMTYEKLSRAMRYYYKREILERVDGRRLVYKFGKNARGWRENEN
Method in brief: as §1

SPI1 = SPI1 (Homo sapiens, UniProt P17947 1-270)
Method in brief: as §1

ELK3 = target: T5, ELK3 (Homo sapiens, UniProt P41970 1-407)
T5 sequence: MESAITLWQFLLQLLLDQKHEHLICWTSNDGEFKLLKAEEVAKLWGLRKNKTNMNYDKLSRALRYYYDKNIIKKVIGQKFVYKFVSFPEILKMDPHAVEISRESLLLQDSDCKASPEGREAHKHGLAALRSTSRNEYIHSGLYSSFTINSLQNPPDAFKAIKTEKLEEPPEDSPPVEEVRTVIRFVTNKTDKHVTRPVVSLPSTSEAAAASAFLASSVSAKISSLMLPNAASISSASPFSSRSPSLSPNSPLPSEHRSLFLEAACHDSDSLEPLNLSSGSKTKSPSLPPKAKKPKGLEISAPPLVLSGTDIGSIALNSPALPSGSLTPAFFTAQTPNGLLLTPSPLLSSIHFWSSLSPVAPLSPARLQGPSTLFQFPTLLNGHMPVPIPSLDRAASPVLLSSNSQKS
Method in brief: as §1

ELF4 = ELF4 (Homo sapiens, UniProt Q99607 1-663)
ELF4, sequence (Q99607 whole entry): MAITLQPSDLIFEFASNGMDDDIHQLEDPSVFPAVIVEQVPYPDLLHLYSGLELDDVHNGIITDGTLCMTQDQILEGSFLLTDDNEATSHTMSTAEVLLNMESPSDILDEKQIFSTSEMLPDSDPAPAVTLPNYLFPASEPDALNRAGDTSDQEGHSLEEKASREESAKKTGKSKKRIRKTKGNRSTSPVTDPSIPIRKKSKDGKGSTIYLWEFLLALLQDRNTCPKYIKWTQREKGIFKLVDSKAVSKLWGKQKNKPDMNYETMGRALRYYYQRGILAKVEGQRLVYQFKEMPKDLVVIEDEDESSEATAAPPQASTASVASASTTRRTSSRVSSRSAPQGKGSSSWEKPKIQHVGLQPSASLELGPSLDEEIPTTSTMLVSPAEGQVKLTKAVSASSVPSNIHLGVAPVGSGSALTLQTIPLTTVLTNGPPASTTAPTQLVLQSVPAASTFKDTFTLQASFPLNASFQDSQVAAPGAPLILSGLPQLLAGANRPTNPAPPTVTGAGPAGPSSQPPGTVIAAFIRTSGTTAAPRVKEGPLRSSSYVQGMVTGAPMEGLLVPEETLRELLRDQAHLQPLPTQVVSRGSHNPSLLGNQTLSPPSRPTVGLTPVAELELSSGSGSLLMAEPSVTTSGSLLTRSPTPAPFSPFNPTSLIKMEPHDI
Method in brief: as §1

ETV2 = target: T6, ETV2 (Homo sapiens, UniProt O00321 1-342)
T6 sequence: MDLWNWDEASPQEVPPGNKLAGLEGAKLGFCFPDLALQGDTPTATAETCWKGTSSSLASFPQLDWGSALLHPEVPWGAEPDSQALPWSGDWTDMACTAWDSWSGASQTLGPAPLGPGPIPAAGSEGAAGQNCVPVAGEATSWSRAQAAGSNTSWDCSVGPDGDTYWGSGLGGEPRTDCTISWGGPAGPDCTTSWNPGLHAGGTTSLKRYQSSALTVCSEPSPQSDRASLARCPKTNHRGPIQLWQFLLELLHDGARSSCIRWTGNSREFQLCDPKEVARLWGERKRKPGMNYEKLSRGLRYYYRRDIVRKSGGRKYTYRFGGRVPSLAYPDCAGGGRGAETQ
Method in brief: as §1

ETV3L = target: T7, ETV3L (Homo sapiens, UniProt Q6ZN32 1-361)
T7 sequence: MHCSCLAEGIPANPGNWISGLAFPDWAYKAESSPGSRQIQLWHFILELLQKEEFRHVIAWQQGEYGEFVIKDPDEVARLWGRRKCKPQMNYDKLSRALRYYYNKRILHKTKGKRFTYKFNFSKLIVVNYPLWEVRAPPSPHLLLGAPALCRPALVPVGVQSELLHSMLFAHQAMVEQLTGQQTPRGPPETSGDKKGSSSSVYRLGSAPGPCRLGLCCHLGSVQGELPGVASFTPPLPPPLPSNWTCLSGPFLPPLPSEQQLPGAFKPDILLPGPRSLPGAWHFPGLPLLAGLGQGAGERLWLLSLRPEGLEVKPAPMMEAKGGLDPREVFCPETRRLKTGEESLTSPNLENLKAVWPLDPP
Method in brief: as §1

ETV6 = ETV6 (Homo sapiens, UniProt P41212 1-452)
ETV6, sequence (P41212 whole entry): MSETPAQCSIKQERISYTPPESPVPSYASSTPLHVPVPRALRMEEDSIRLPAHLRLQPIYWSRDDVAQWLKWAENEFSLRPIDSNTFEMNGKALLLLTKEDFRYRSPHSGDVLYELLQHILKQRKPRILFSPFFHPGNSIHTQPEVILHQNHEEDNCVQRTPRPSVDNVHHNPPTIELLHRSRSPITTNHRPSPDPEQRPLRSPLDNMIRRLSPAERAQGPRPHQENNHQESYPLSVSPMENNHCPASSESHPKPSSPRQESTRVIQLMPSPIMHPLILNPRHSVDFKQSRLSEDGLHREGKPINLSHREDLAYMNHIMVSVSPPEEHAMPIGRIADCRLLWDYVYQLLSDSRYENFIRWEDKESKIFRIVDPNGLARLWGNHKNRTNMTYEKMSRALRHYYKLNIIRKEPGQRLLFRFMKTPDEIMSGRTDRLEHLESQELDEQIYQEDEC
Method in brief: as §1

FEV = target: T8, FEV (Homo sapiens, UniProt Q99581 1-238)
T8 sequence: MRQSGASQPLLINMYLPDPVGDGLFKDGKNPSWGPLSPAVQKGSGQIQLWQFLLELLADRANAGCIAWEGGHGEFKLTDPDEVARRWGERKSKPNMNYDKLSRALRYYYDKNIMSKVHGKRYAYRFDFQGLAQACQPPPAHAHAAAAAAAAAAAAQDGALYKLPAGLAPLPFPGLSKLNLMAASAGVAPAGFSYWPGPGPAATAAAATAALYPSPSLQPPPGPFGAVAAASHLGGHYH
Method in brief: as §1

SPIC = target: T9, SPIC (Homo sapiens, UniProt Q8N5J4 1-248)
T9 sequence: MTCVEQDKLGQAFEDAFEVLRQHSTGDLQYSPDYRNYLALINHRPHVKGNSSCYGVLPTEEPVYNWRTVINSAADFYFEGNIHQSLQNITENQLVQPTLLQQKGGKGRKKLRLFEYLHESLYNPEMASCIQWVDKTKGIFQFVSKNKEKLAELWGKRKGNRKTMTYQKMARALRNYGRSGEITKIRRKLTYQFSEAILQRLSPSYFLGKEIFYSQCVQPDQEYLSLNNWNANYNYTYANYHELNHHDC
Method in brief: as §1

ETV7 = target: T10, ETV7 (Homo sapiens, UniProt Q9Y603 1-341)
T10 sequence: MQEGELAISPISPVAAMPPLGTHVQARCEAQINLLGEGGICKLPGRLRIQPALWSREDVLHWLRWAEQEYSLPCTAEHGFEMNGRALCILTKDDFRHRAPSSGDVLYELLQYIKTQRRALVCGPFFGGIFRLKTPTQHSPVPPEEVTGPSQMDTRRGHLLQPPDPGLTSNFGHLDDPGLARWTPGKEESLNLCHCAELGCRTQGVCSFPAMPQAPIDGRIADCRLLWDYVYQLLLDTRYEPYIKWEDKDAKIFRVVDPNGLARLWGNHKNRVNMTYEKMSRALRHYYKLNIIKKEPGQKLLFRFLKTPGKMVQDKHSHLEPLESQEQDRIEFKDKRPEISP
Method in brief: as §1

ETV3 = target: T11, ETV3 (Homo sapiens, UniProt P41162-2 1-143)
T11 sequence: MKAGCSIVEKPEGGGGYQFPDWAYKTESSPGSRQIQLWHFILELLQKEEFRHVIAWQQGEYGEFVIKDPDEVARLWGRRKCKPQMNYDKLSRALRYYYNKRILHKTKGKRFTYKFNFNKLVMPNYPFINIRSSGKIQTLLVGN
Method in brief: as §1

CRX = CRX (Homo sapiens, UniProt O43186 1-299)
CRX, sequence (O43186 whole entry): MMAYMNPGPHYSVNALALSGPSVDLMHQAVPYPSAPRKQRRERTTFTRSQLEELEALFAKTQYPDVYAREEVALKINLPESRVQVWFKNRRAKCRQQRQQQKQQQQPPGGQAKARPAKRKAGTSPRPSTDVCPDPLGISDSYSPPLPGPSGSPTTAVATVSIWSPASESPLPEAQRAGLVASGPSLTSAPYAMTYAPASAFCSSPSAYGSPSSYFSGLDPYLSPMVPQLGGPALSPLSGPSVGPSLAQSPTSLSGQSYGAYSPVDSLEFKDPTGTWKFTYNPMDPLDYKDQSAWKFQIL
Method in brief: as §1

| Sequence | binding signal (FLI1) | binding signal (ELK1) | binding signal (ERG) | binding signal (ELF1) | binding signal (EHF) | binding signal (SPI1) | binding signal (ELK3) | binding signal (ELF4) | binding signal (ETV2) | binding signal (ETV3L) | binding signal (ETV6) | binding signal (FEV) | binding signal (SPIC) | binding signal (ETV7) | binding signal (ETV3) | binding signal (CRX) |
| --- | --- | --- | --- | --- | --- | --- | --- | --- | --- | --- | --- | --- | --- | --- | --- | --- |
| CCATGG | 1.08 fold enrichment (6-mer frequency, TF over GST control) | 1.05 fold enrichment (6-mer frequency, TF over GST control) | 1.08 fold enrichment (6-mer frequency, TF over GST control) | 1 fold enrichment (6-mer frequency, TF over GST control) | 1.06 fold enrichment (6-mer frequency, TF over GST control) | 1.05 fold enrichment (6-mer frequency, TF over GST control) | 1.06 fold enrichment (6-mer frequency, TF over GST control) | 1.06 fold enrichment (6-mer frequency, TF over GST control) | 1.05 fold enrichment (6-mer frequency, TF over GST control) | 1.02 fold enrichment (6-mer frequency, TF over GST control) | 1.03 fold enrichment (6-mer frequency, TF over GST control) | – | – | – | – | – |
| CATGGC | 1.1 fold enrichment (6-mer frequency, TF over GST control) | 1.02 fold enrichment (6-mer frequency, TF over GST control) | 1.05 fold enrichment (6-mer frequency, TF over GST control) | 1.02 fold enrichment (6-mer frequency, TF over GST control) | 1.02 fold enrichment (6-mer frequency, TF over GST control) | 1.04 fold enrichment (6-mer frequency, TF over GST control) | 1.04 fold enrichment (6-mer frequency, TF over GST control) | 1.02 fold enrichment (6-mer frequency, TF over GST control) | 1.04 fold enrichment (6-mer frequency, TF over GST control) | 1.02 fold enrichment (6-mer frequency, TF over GST control) | 1 fold enrichment (6-mer frequency, TF over GST control) | 1.04 fold enrichment (6-mer frequency, TF over GST control) | 1.05 fold enrichment (6-mer frequency, TF over GST control) | 1.07 fold enrichment (6-mer frequency, TF over GST control) | 1.05 fold enrichment (6-mer frequency, TF over GST control) | – |
| TCGTTA | 1 fold enrichment (6-mer frequency, TF over GST control) | – | – | – | – | – | – | – | 1.08 fold enrichment (6-mer frequency, TF over GST control) | 1.01 fold enrichment (6-mer frequency, TF over GST control) | – | – | 1.02 fold enrichment (6-mer frequency, TF over GST control) | 1.06 fold enrichment (6-mer frequency, TF over GST control) | – | 1.1 fold enrichment (6-mer frequency, TF over GST control) |
